# Compound activity from PubChem BioAssay.
# Shown are actives, neighbours in structure and some others; about 8.5% of the full set was active somewhere.
# ALDH1A1 block = inhibitors of human aldehyde dehydrogenase 1A1. P00352. Purified ALDH1A1, NADH fluorescence, propionaldehyde substrate. Potency, µM (doses to about 75.3 µM), usual class: inhibitors. 7.3% of 220,000 active; active means well fitted inhibition curve with a large enough effect, not every such curve was filed as active; inconclusive means small, poorly fitted or top-dose-only effect, or another doubt; inactive means no such curve, though single readings can be large or run the other way
# GoLoco inh red = RGS12 GoLoco-Gai1 interaction inhibition; P63096; Gai1:RGS12 GoLoco peptide FP, rhodamine, 10 min; Potency, µM (series often up to 61.6 µM), actives largely listed as inhibitors; 0.44% of 230,000 active; AID 880; active means well fitted inhibition curve with a large enough effect, not every such curve was filed as active; inactive means no such curve, though single readings can be large or run the other way; further: nearly all actives have a fitted effect of over 30% in size
# NPSR antagonist = antagonists of human neuropeptide S receptor cAMP signaling; Q6W5P4; CHO-NPSR cells, cAMP TR-FRET, antagonist mode; Potency, µM (titrated, usually from 38.3 µM), hits mostly inhibitors; 1% of 220,000 active; further: nearly all actives have a fitted effect of over 50% in size
# KDM4E inh = JMJD2E (human) inhibition. AID 2147. JMJD2E catalytic domain, FDH-coupled NADH fluorescence (FDH is formaldehyde dehydrogenase). Potency, µM (highest dose often 57.1 µM), usual class: inhibitors. B2RXH2. 1.6% of 230,000 active; active means well fitted inhibition curve with a large enough effect, not every such curve was filed as active; inconclusive means small, poorly fitted or top-dose-only effect, or another doubt; inactive means no such curve, though single readings can be large or run the other way; further: nearly all actives have a fitted effect of over 50% in size
# Target sequence (B2RXH2 1-337 limits assumed): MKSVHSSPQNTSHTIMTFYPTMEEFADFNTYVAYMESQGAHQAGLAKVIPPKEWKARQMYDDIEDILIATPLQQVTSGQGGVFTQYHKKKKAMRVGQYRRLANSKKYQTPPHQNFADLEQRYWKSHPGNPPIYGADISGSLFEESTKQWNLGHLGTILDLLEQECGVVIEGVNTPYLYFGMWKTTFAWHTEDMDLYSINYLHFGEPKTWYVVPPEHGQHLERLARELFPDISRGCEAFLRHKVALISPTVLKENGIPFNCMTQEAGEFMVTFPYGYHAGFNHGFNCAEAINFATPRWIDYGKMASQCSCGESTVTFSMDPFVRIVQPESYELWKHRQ
# Sfp PPTase inh = Sfp phosphopantetheinyl transferase inhibition | 3.5% of 310,000 active | Potency, µM, most hits filed as inhibitors | AID 1490 | Biochemical Sfp PPTase activity, qHTS;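 further: the enzyme is Sfp with the accession as filed and its product quenches rhodamine fluorescence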
#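 Reaction rates are the 30-min fluorescence difference (ex 525, em 598 nm) in wells containing 15 nM Sfp, 5 uM rhodamine-CoA and 12.5 uM BHQ-2-YbbR at pH 7.6 with 10 mM MgCl2.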
# Coupling enz = inhibits coupling enzyme system, counter-screen for aldolase hits; coupling enzyme system counterscreen, AmpLite Red fluorescence; activity change, negative = inhibition, % at 58.2 µM, hits read low; 0.67% of 290,000 active; AID 2472; in the data active means activity change below about -30%
#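 Counterscreen of the coupled detection system alone, without aldolase: glyceraldehyde-3-phosphate coupling enzymes plus AmpLite Red readout. Compounds at 57.5 uM final, 10 min RT preincubation, 20 min RT reaction, fluorescence 525/598 nm.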
# A number is an active result; . = inactive; ? = inconclusive; / = no result given; [ ] = remark or other dose. Unless noted, the call rests on the fitted dose curve; in most records, active means well fitted curve in the direction sought with a large enough effect; inconclusive means small, poorly fitted or top-dose-only effect, or another doubt; inactive means no such curve, though single readings can be large; an effect the other way counts as inactive or inconclusive.
SMILES,ALDH1A1 block,GoLoco inh red,NPSR antagonist,KDM4E inh,Sfp PPTase inh,Coupling enz
Cc1ccc2oc(=O)c3cc(C(=O)NCCCN4C(C)CCCC4C)sc3c2c1 (configuration not stated),/,/,/,/,.,/
CCNc1ncc2nc(-c3cc(F)cc(F)c3)c(=O)n(CCc3ccccc3)c2n1,?,.,/,/,.,.
CCOC(CNC(=O)c1ccc2nc(N3CCC(C)CC3)sc2c1)OCC,14µM,.,.,.,.,.
CC(=O)C1=C(C)OC(N)=C(C#N)C1c1cc2cccc(C)c2nc1Cl (configuration not stated),?,.,.,?,.,-34.1
C/C(=N\Nc1ncnc2sc(C)c(C)c12)c1ccccn1,/,/,/,/,.,.
O=C(c1ccc2c3c(cccc13)CC2)C1CCCN(C(=O)c2ccc(=O)[nH]c2)C1 (configuration not stated),?,.,.,?,50.1µM,.
C[n+]1c(/C=C/c2ccc3c(c2)OCO3)ccc2ccccc21,?,.,.,?,.,.
CCCc1nnc(SCC(=O)Nc2nnc(CC)s2)n1CC1CCCO1 (configuration not stated),/,/,/,/,.,.
Cc1cccc(NC(=S)Nc2cccc(C)n2)n1,/,.,.[7.67 µM],.,.,.
CCc1ccc2oc(-c3ccc(OC)cc3)cc(=Nc3c(C)n(C)n(-c4ccccc4)c3=O)c2c1,?,.,?,?,79µM,.
O=C(CN1CCCCC1)NCCNc1ccc(C(F)(F)F)cc1[N+](=O)[O-],.,.,.,.,.,.
c1ccc(-c2csc(Nc3ccc4c(c3)OCCO4)n2)cc1,23.8µM,.,.,.,?,.
COc1ccc2c(c1)c(C(C)=O)c(C)n2CCc1ccccc1,/,/,/,/,.,.
O=C(CNC(=O)c1ccco1)OCc1cccc(Cl)c1,.,.,.,?,.,.
O=C(COC(=O)c1cccs1)c1ccc2c(c1)OCCO2,18µM,.,.,.,.,.
CN1CC(=O)N(CC(=O)Nc2cc(Cl)cc(Cl)c2)C1=O,10µM,.,.,.,.,.
COc1ccc(C=Nc2c(O)ccc3ccccc23)cc1OC,?,.[14.2 µM],/,/,/,/
CCC(=O)N1CCc2cc(S(=O)(=O)NCCCOC)ccc21,20µM,.,.,.,.,.
COc1cc(C2NC(=O)C(C#N)=C(S)N2c2ccccc2)ccc1OC(C)C (configuration not stated),?,.,.,.,39.8µM,.
CCOC(=O)c1[nH]c2ccc(Br)cc2c1NC(=O)CCN1CCCC(C)C1 (configuration not stated),.,.,.,.,.,.
O=S(=O)(c1cnc(Cl)c(Br)c1)N1CCc2ccccc21,2.82µM,.,.,.,.,.
O=C(O)c1ccc(Cn2c(SCc3cc(=O)n4cc(Br)ccc4n3)nc3ccsc3c2=O)cc1,?,.,10µM,.,.,.
Nc1nonc1-c1noc(N2CCCCC2)n1,.,.,.,.,.,.
COc1ccc(OCC(=O)NNc2c3ccccc3nc3ccccc23)cc1,.,.,?,?,.,.
CS(=O)(=O)Nc1cccc(-c2cncnc2NCc2cccnc2)c1,?,.,/,/,.,.
SMILES,ALDH1A1 block,GoLoco inh red,NPSR antagonist,KDM4E inh,Sfp PPTase inh,Coupling enz
CCOC(=O)CCN(c1ccccc1)S(=O)(=O)c1ccc(-c2ccc(=O)[nH]n2)s1,/,/,/,/,.,.
O=C(CNC(=S)NC(=O)c1ccc(Cl)cc1)c1ccccc1,8.9µM,.,.,.,.,.
COc1ccc2oc(=O)c(C(=O)NCc3ccccc3)cc2c1,/,/,/,/,.,.
Oc1ccc(O)c(Cc2nc3ccccc3[nH]2)c1,.,.,.,.,35µM,.
Cc1cccc(C2c3[nH]c4ccccc4c3CCN2Cc2cccn2-c2ncccn2)c1 (configuration not stated),.,.,.,32µM,.,.
C=CCSC1=N/C(=C\c2sccc2C)C(=O)S1,.,.,.,.,.,.
CCCOc1cccc(C2/C(=C(/O)c3ccc4c(c3)CC(C)O4)C(=O)C(=O)N2CCN2CCOCC2)c1 (configuration not stated),/,/,/,/,.,.
COc1ccc(CNCc2ccco2)cc1OCc1ccccc1,11.2µM,.,.,.,?,.
CN(c1ccccc1)S(=O)(=O)c1ccc(NC(=S)NC(=O)C2CC2)cc1,?,.,.,.,.,.
O=C(Nc1ccc(O)c2c(=O)cc(-c3ccccc3Cl)oc12)c1cc(Cl)cc(Cl)c1,/,/,/,/,56.2µM,.
COc1cc(CC(=O)Nc2ccc(S(=O)(=O)N(C)C)cc2)cc(OC)c1OC,?,7.9µM,.,.,.,.
COc1ccc(OCC(=O)NNC(=S)NC(=O)c2ccc([N+](=O)[O-])cc2)cc1,/,/,/,/,32µM,.
CCOC(=O)/C(C#N)=C/c1cc2ccc(C)cc2nc1Cl,?,.,.,.,?,.
Nc1ccccc1Nc1cccc(C(F)(F)F)c1,?,.,.,.,.,.
Cn1c(CNc2ccccc2O)nc2ccccc21,.,.,.,?,45µM,.
Cc1cc(=S)[nH]c(=S)[nH]1,.,.,.,.,45µM,.
CCOc1cc(S(=O)(=O)N2CCCCC2)ccc1Cl,22µM,.,.,.,.,.
COc1ccc(N(CC(=O)NC2CCCCC2)C(=O)c2ccc(C)s2)c(OC)c1,/,/,/,/,.,.
COc1ccc(S(=O)(=O)N(C)C)cc1NCC(=O)Nc1cccc(C#N)c1,20µM,.,.,?,.,.
CCOc1ccc(OCC)c(NC(=O)CSc2nc3c(c(=O)n(C)c(=O)n3C)n2C(C)C)c1,8.9µM,/,.,.,.,.
COC(=O)CSc1ccc(S(=O)(=O)N2CCCCCC2)cc1[N+](=O)[O-],10µM,.,.,.,.,.
O=C(NCCCN1CCOCC1)/C(=C/c1cccs1)NC(=O)c1ccccc1,/,/,/,/,.,.
CCOc1ccccc1C(C(=O)NC1CCCC1)N(Cc1ccco1)C(=O)CNC(=O)c1ccco1 (configuration not stated),1.8µM,.,.,.,.,.
COc1ccc(S(=O)(=O)N(CC(=O)N2CCCCCC2)c2ccccc2OC)cc1,/,/,/,/,.,.
CCCC[C@@H]1CCCO[C@@](C(=O)NCc2ccccc2)(C(F)(F)F)C1,/,/,/,/,.,.
